Measurements taken from PubChem BioAssay (Tox21).
Inconclusive results are not listed. Activity calls are given as the source filed them. Unless noted, the call rests on the fitted dose curve.

How the values were obtained:
[1] = Nuclear factor erythroid 2-related factor 2/antioxidant responsive element (Nrf2/ARE) small molecule agonists: qHTS cell viability counter screen in human keratinocytes (AID 1919968; active means well fitted cell-killing curve with a large enough effect in the repeat runs; further: nearly all actives have a fitted effect of over 55% in size)
Summary of the method: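 Fluorescence read-out from CellTiter-Fluor after 1 h at 37 C. Wells held HaCaT-derived ARE-luciferase reporter cells (1,500/well) treated 23 h with DMSO-dissolved compounds. Run in the same wells as the luciferase agonist read.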

[2] = Nuclear factor erythroid 2-related factor 2/antioxidant responsive element (Nrf2/ARE) small molecule agonists: luciferase reporter gene qHTS assay in human keratinocytes (AID 1919969); further: nearly all actives have a fitted effect of over 35% in size
[3] = molecular target: Gonadotropin-releasing hormone receptor (Homo sapiens) (UniProt P30968); test: Human gonadotropin-releasing hormone receptor (GnRHR) small molecule agonists, calcium flux assay in GnRHR-HEK293 cells (AID 1920063); further: nearly all actives have a fitted effect of over 35% in size
Summary of the method: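 Calcium-dye fluorescence, Ex/Em=480/540, recorded every 1 sec over 3 min after compound addition to GnRHR-HEK293 cells. Cells had been seeded 18 hours earlier and dye-loaded for 1 hour at 37 C. Fifteen concentrations, triplicates.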

[4] = G protein-coupled receptor (GPCR) small molecule agonists, calcium flux assay: HEK293 wild type cell line counter screen (AID 1920065)
Summary of the method: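 Agonist mode; 18 h seeding at 37 C, 1 h dye load at 37 C; compounds pinned from DMSO, ATP as positive control; kinetic fluorescence 480/540 nm, 3 min, 1 s reads; 15 concentrations, triplicate.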

[5] = p53 small molecule agonists, cell-based qHTS assay with human liver microsomes (AID 1963577);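 further: p53 response element beta-lactamase reporter cells with liver microsomes plus NADPH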
Summary of the method: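 HLM-supplemented p53RE-bla reporter assay: 16 h compound exposure at 37 C, microsomes and NADPH each 0.5 mg/mL final, read by fluorescence intensity.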

[6] = p53 small molecule agonists, cell-based qHTS assay with rat liver microsomes (AID 1963578)
Summary of the method: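 Quantitative HTS of the Tox21 10K library: p53RE-bla cells, rat liver microsomes plus NADPH at 0.5 mg/mL final each, 16 h at 37 C, beta-lactamase fluorescence detection.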

[7] = p53 small molecule agonists, cell-based qHTS assay with human liver microsomes: qHTS cell viability counter screen (AID 1963579); further: nearly all actives have a fitted effect of over 45% in size
Summary of the method: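 Viability of p53RE-bla cells is measured as CellTiter-Glo luminescence following a 16 h, 37 C incubation with compound, liver microsomes from human donors and NADPH.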

[8] = p53 small molecule agonists, cell-based qHTS assay with rat liver microsomes: qHTS cell viability counter screen (AID 1963580); further: nearly all actives have a fitted effect of over 45% in size
Summary of the method: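 Rat liver microsome (0.5 mg/mL final) and NADPH (0.5 mg/mL final) co-incubation with compounds for 16 h at 37 C on HCT-116 p53RE-bla cells; cytotoxicity taken from intracellular ATP luminescence.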

[9] = p53 small molecule agonists, cell-based qHTS assay: qHTS cell viability counter screen (AID 1963581); further: nearly all actives have a fitted effect of over 45% in size
Summary of the method: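 Cytotoxicity read-out: ATP-based luminescence (CellTiter-Glo, 30 min RT) measured in the same wells as the p53 reporter assay, HCT-116 p53RE-bla cells, 16 h compound exposure at 37 C.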

[10] = p53 small molecule agonists, cell-based qHTS assay (AID 1963582; active means well fitted activation curve with a large enough effect in the signal ratio in the repeat runs, not every such curve was filed as active; the % refers to the signal ratio)
Summary of the method: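 Fluorescence intensity read-out of a beta-lactamase reporter under a p53 response element. Cells were exposed to DMSO-dissolved compounds for 16 h at 37 C, then developed with FRET substrate for 2 h at RT.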

[11] = molecular target: 5-hydroxytryptamine receptor 2A (Homo sapiens) (UniProt P28223); test: 5-hydroxytryptamine receptor 2A (HTR2A) small molecule antagonists, cell-based qHTS assay (AID 1963586); further: nearly all actives have a fitted effect of over 45% in size
Summary of the method: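 CHO cells stably expressing human HTR2A were plated for 18 h at 37 C, then loaded with calcium dye for 1 h. Compounds were preincubated 5 min at room temperature before DOI (4 nM solution) was added. Kinetic fluorescence was read for 3 min.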

[12] = molecular target: 5-hydroxytryptamine receptor 2A (Homo sapiens) (UniProt P28223); test: 5-hydroxytryptamine receptor 2A (HTR2A) small molecule agonists, cell-based qHTS assay (AID 1963587); further: nearly all actives have a fitted effect of over 30% in size
Summary of the method: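 Kinetic calcium-flux fluorescence (2 min, 1 sec intervals) after compound addition in agonist mode. HTR2A-CHO cells were cultured 18 h, then dye-loaded 1 h at 37 C.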

[13] = molecular target: Muscarinic acetylcholine receptor M1 (Homo sapiens) (UniProt P11229); test: Cholinergic receptor muscarinic 1 (CHRM1) small molecule antagonists, cell-based qHTS assay (AID 1963588); further: nearly all actives have a fitted effect of over 40% in size
Summary of the method: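 Compounds were tested at 15 concentrations in three independent runs. Dye-loaded CHRM1-CHO cells were exposed 5 min at room temperature before stimulation by acetylcholine added at 50nM. Intracellular calcium was read kinetically on FDSS for 3 min.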

[14] = cAMP Responsive Elements (CRE) small molecule agonists, cell-based qHTS assay (AID 1963590)
Summary of the method: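 Beta-lactamase reporter readout: LiveBLAzer B/G FRET substrate, 2 h at room temperature, added after 3 h compound treatment of CRE-bla HEK 293T cells at 37 C/5% CO2.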

[15] = cAMP Responsive Elements (CRE) small molecule antagonists, cell-based qHTS assay (AID 1963591; active means well fitted inhibition curve with a large enough effect in the signal ratio in the repeat runs, not every such curve was filed as active; the % refers to the signal ratio)
Summary of the method: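 HEK293T CRE-bla; 18 h preincubation; compound pin-transfer; NKH477 0.25 uM final, 3 h, 37 C; LiveBLAzer FRET substrate 2 h RT.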

[16] = molecular target: Beta-2 adrenergic receptor (Homo sapiens) (UniProt P07550); test: Adrenergic beta2 receptor (ADRB2) small molecule antagonists, cell-based qHTS assay (AID 1963592); further: series mostly up to about 92 µM; nearly all actives have a fitted effect of over 50% in size
Summary of the method: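 Assay format: CHO-ADRB2 cells, 18-20hr seeding at 37C/5% CO2, then compound plus 1nM isoproterenol agonist mix for 0.5hr RT. Homogeneous time-resolved fluorescence cAMP detection after 1hr, expressed as 665/615 nm ratio.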

[17] = molecular target: D(2) dopamine receptor (Homo sapiens) (UniProt P14416); test: Dopamine D2 receptor (DRD2) small molecule agonists, cell-based qHTS assay (AID 1963594); further: nearly all actives have a fitted effect of over 35% in size
Summary of the method: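 cAMP accumulation in DRD2-HEK293 cells measured by HTRF after 1 h detection; compounds added 10 min before NKH477 (200nM […]) forskolin-analogue stimulation, 30 min at room temperature, with Ro20-1724 present at 0.1 mM final.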

[18] = molecular target: D(2) dopamine receptor (Homo sapiens) (UniProt P14416); test: Dopamine D2 receptor (DRD2) small molecule antagonists, cell-based qHTS assay (AID 1963595; active means well fitted inhibition curve with a large enough effect in the signal ratio in the repeat runs, with a control signal flat; the % refers to the signal ratio)
Summary of the method: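 DRD2-HEK293; 0.1 mM Ro20-1724; cpd 10 min RT; NKH477 200 nM + quinpirole 12 nM, 30 min RT; HTRF cAMP (cAMP-d2/anti-cAMP cryptate), 665/620 nm ratio after 1 h.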

[19] = molecular target: Muscarinic acetylcholine receptor M1 (Homo sapiens) (UniProt P11229); test: Cholinergic receptor muscarinic 1 (CHRM1) small molecule agonists, cell-based qHTS assay (AID 1963589); further: nearly all actives have a fitted effect of over 35% in size
Summary of the method: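 Calcium flux read-out: kinetic fluorescence at 1 sec intervals after pin-tool compound addition to dye-loaded CHRM1-CHO cells (human M1). Agonist mode; 15 concentrations tested in triplicate independent runs.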

Measured: Potency

Chain of Beta-2 adrenergic receptor (Homo sapiens) (P07550 whole entry, looked up): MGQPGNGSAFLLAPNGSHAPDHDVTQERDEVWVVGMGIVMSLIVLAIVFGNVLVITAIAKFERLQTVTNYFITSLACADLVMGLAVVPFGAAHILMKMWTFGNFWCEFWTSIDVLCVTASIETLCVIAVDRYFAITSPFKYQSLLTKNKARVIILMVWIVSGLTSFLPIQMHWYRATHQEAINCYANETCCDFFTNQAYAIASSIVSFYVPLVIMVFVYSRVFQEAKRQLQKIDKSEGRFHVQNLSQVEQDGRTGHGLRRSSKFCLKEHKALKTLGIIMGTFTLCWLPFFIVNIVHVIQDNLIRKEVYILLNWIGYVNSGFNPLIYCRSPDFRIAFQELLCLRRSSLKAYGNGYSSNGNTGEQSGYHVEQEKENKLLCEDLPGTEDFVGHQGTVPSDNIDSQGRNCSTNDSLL
Chain of D(2) dopamine receptor (Homo sapiens) (P14416 whole entry, looked up): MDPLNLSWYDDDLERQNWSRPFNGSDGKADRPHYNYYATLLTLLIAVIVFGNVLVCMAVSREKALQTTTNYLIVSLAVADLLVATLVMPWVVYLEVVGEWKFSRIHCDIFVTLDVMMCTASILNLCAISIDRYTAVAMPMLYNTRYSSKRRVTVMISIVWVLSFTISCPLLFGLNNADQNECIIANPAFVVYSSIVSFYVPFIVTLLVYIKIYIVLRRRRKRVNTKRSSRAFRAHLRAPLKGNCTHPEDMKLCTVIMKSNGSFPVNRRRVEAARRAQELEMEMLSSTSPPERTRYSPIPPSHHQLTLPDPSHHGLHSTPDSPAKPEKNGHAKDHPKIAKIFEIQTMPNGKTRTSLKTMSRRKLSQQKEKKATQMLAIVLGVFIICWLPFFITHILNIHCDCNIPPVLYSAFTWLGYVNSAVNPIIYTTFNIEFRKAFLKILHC
Chain of Muscarinic acetylcholine receptor M1 (Homo sapiens) (P11229 whole entry, looked up): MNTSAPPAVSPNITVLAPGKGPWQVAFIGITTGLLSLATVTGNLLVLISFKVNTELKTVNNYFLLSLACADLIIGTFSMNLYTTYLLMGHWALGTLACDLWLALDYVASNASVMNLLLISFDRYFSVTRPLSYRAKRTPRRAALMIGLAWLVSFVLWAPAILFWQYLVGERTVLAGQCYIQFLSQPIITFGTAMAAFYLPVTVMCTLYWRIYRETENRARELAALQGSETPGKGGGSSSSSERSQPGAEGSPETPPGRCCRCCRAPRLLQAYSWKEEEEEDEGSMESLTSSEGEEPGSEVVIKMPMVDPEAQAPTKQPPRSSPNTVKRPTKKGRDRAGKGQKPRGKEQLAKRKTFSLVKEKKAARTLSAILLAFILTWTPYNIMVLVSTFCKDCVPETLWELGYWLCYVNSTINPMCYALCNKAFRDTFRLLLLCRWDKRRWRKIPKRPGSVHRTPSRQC
Chain of Gonadotropin-releasing hormone receptor (Homo sapiens) (P30968 whole entry, looked up): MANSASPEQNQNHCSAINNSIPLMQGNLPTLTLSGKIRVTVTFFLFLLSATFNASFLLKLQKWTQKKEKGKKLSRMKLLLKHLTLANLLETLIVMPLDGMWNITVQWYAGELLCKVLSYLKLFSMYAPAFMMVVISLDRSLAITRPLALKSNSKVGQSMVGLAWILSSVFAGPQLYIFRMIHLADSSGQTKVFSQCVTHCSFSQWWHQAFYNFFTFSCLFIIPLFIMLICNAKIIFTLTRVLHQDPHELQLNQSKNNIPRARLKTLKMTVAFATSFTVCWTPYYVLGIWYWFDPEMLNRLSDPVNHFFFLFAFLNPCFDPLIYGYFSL
Chain of 5-hydroxytryptamine receptor 2A (Homo sapiens) (P28223 whole entry, looked up): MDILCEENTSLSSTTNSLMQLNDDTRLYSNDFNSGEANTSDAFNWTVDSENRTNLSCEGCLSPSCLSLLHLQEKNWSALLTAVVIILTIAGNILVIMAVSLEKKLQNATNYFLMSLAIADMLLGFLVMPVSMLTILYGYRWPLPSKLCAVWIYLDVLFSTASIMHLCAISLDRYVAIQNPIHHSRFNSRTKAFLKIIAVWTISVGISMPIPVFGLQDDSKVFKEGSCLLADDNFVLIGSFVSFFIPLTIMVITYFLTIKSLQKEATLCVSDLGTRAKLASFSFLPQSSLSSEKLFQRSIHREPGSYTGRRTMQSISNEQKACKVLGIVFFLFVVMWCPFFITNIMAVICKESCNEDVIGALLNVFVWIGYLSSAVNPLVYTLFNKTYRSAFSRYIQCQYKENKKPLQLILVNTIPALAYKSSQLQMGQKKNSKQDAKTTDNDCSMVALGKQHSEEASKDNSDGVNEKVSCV

Cc1cccc(C)n1
not listed: [19]
inactive: all other assays above

Cc1cc(-c2ccccc2)nnc1NCCN1CCOCC1
not listed: [11] | [15]
inactive: all other assays above

CCCOc1ccccc1-c1nc2n[nH]nc2c(=O)[nH]1
not listed: [11] | [12] | [13] | [14] | [15] | [17] | [19]
inactive: all other assays above

C=CCn1c(=O)n(CC=C)c(=O)n(CC=C)c1=O
not listed: [9] | [15] | [17]
inactive: all other assays above

ON=C1CCCC1
not listed: [11]
inactive: all other assays above

N#CSCC(=O)O
not listed: [11]
inactive: all other assays above

OCCN(CCO)CCN(CCO)CCO
not listed: [7] | [8] | [14] | [17]
inactive: all other assays above
